The list is not random: actives were taken first. Their share in the collection is about 7%.
IL-1B inflam inh – qHTS for Inhibitors of Inflammasome Signaling: IL-1-beta AlphaLISA Primary Screen. THP-1 LPS/ATP IL-1B secretion, AlphaLISA, 16 h; active compounds read low. activity change, % at 57.5 µM. 4.7% of 360,000 active. AID 743279, 2014; in the data active means activity change below about -50%; inconclusive means mostly about -30% to -49%; further: on the % scale 0 is the no-effect control and ±100 the full control effect
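THP-1 cells pretreated 1 hr with compounds (up to 57.5 uM final), then stimulated with LPS (250 ng/mL final) plus ATP (1.25 mM final); secreted IL-1B measured by AlphaLISA after 16 hr, decreased signal indicating inhibition.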
Integrin act MD – qHTS for Activators of Integrin-Mediated Alleviation for Muscular Dystrophy; Potency, µM (titrated, usually from 38.3 µM), inactives show at the top dose activation, hits mostly activators; alpha7betagal myoblasts, beta-gal FDG fluorescence, 48 h; AID 624291, 2012; 0.064% of 350,000 active;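 further: potency means the concentration at half of the fitted maximal effect; 100% = response of the positive control SU9516; nearly all actives have a fitted effect of over 60% in size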
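Alpha7betagal+/- myoblasts (passage 13) were plated 16-24 hr, then exposed to compounds (1:260 dilution of DMSO stock) for 48 hours at 37C. After MPER lysis, β-galactosidase reporter activity was read as FDG fluorescence (ex 480/em 540) after 30 minutes.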
D3 ag – qHTS of D3 Dopamine Receptor Agonist: qHTS | D(3) dopamine receptor (Homo sapiens), P35462 | D3R DiscoveRx beta-arrestin cells, luminescence, 90 min | max activation, % | 0.58% of 410,000 active; in the data active means max activation above about 30%; further: 0% is about no effect
Target sequence (P35462 whole entry, looked up): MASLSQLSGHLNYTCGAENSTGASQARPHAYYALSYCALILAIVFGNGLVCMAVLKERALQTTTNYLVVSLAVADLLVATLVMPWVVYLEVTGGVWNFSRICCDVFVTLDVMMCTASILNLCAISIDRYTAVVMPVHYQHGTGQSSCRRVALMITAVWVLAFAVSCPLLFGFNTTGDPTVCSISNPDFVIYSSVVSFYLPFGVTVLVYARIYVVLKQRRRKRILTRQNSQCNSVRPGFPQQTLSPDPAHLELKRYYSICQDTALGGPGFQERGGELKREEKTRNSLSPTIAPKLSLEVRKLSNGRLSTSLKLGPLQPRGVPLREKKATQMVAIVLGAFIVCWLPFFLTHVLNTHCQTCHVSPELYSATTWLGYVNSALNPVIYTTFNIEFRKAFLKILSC
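Agonist mode: compounds and dopamine controls were applied to plated cells for 90 min at 37 degrees C after an overnight attachment at 1500 cells/well. Luminescent read-out followed 30 - 60 minutes at room temperature with DiscoveRx detection reagent.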
S2 tox – Viability Counterscreen for Primary qHTS for Inhibitors of ATXN expression. 0.49% of 400,000 active. S2 cells (HEK-293 line with an ATXN2-luciferase reporter) viability, CellTiter-Fluor protease fluorescence, 24 h. Potency, µM (series often up to 56.7 µM), most hits filed as cytotoxic; further: potency means the concentration at half of the fitted maximal effect; nearly all actives have a fitted effect of over 40% in size
ATXN2 expr inh – Primary qHTS for Inhibitors of ATXN expression; HEK-293 ATXN2-luciferase reporter, luminescence, 24 h; Potency, µM (series often up to 57 µM), without a hit: top-dose activity change, negative = inhibition, most hits filed as inhibitors; 0.72% of 360,000 active; further: potency means the concentration at half of the fitted maximal effect; on the % scale 0 is the no-effect control and ±100 the full control effect; nearly all actives have a fitted effect of over 55% in size
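qHTS (up to 57 uM final) was run with 24 h compound exposure of reporter cells at 37 °C. Each well was multiplexed: SteadyGlo luminescence measured ATXN2-luciferase expression after a fluorogenic Gly-Phe-AFC viability readout (25 uM final).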
DRD3 antagonist – qHTS of D3 Dopamine Receptor Antagonist: qHTS; D(3) dopamine receptor (Homo sapiens), P35462; D3R cells, DiscoveRx beta-arrestin luminescence, antagonist mode; active compounds read low; max response, negative = inhibition, %; 2.5% of 360,000 active; AID 652054, 2013; in the data active means max response below about -50%; inconclusive means no clear call, values can overlap the other calls; further: on the % scale 0 is the no-effect control and ±100 the full control effect
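Cells plated overnight at 1500 cells/well, then exposed to library compounds with dopamine controls for 90 minutes at 37 degrees C. DiscoveRx reagent added for 30–60 minutes at room temperature; luminescence read, quantitative HTS format.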
* hit, by the source's call; i = inactive; u = inconclusive; x = no result given. Unless noted, the call rests on the fitted dose curve; in most records, active means well fitted curve in the direction sought with a large enough effect; inconclusive means small, poorly fitted or top-dose-only effect, or another doubt; inactive means no such curve, though single readings can be large; an effect the other way counts as inactive or inconclusive.

SMILES	IL-1B inflam inh	Integrin act MD	D3 ag	S2 tox	ATXN2 expr inh	DRD3 antagonist
CNc1snc(C)c1C(=O)OC(C)C(=O)Nc1ccccc1 (stereo not drawn)	21	-4%	0	u	x	6
Cc1ccc(Cc2c(C3CCCCC3)nc3ccc(C)cn23)cc1	-52*	x	4	13µM*	16µM*	54
CC(=O)c1sc(N/N=C\c2ccccc2O)nc1C	-74*	u	-2	i	29%	4
O=C(NCc1ccc2c(c1)OCO2)c1cc(-c2ccccn2)nc2ccccc12	-82*	9%	-4	i	-22%	0
O=C(NNC1=Nc2cccc3cccc1c23)c1ccc(Br)cc1	55	-35%	-12	i	-34%	-97*
O=C(NC(=S)NCc1nc2ccccc2[nH]1)c1ccccc1F	26	-12%	-13	i	6%	-63*
CCn1nc(C)cc1-c1nnc(SCC(=O)Nc2ccccc2)n1CCCOC	x	-17%	0	i	-18%	4
C=CC[C@@H](CC(=O)N(CCO)Cc1ccccc1)C(=O)N[C@H](COC(=O)[C@@H](CC=C)Cc1ccc(F)cc1)Cc1c[nH]c2ccccc12	0	-40%	-24	u	0%	8
CC(C)Cn1c([N+](=O)[O-])nc2c1c(=O)[nH]c(=O)n2C	-98*	-46%	-10	x	u	-13
Cc1cc(C)c(C)c(S(=O)(=O)N(C)C2CCN(C)CC2)c1C	-18	-55%	-19	u	-20%	-77*
COc1ccc(CC(=O)Nc2cccc(-c3nnc(-c4ccc(C)cc4)o3)c2)cc1OC	-99*	-54%	28	u	u	20
COc1ccc(/C=C/c2nc3ccccc3n2Cc2ccc(OC)c(OC)c2)cc1	-54*	-8%	-1	u	x	-5
Cc1ccccc1C1=Nn2c(nnc2-c2ccco2)SC1	24	u	-6	i	x	11
Cc1nc2sc(C(=O)O)c(N)c2c2c1COC(C)(C)C2	27	-9%	1	i	-2%	23
Cc1ccc(N(C(=O)c2nsc(Cl)c2Cl)C(C(=O)NC2CCCC2)c2ccc(O)cc2)cc1C (stereo not drawn)	-65*	0%	-31	i	-37%	-52*
COc1cccc(CC2(CO)CCCN(Cc3cc4ccccc4[nH]3)C2)c1 (stereo not drawn)	-54*	-29%	-7	i	-19%	-18
S=c1[nH]nc(-c2cccc(Br)c2)o1	28	2%	-1	i	4%	9
Cc1ccc(NC(=O)CSc2ncc(-c3ccccc3)n2C(=O)c2ccccc2)cc1	-17	-48%	2	i	12%	19
COC(=O)CN1C(=O)Nc2ccc(C)cc2C1c1ccccc1 (stereo not drawn)	0	2%	2	i	-17%	-11
CCCn1c(=N)n(CC(=O)c2ccc(Cl)cc2)c2ccccc21	-66*	-23%	-2	i	u	-11
Cc1c(CCCN)c2ccccc2n1Cc1ccccc1	-71*	-57%	-4	u	u	2
COc1ccc(NC(=O)CC(C(=O)O)C(C)c2ccccc2)cc1 (stereo not drawn)	0	7%	2	i	-1%	-15
Cc1ccc(N/C(N)=N/c2nc(C)cc(N3CCCCC3)n2)c(C)c1	-103*	-66%	3	u	22µM*	12
COc1ccc(CCC(=O)NC2CCCCC2)cc1	5	3%	3	i	-3%	2
CC(C)c1ccc(S(=O)(=O)N2CCN(C(=O)C3CCCC3)CC2)cc1	-15	-13%	2	x	-13%	-6
SMILES	IL-1B inflam inh	Integrin act MD	D3 ag	S2 tox	ATXN2 expr inh	DRD3 antagonist
N#C/C(=C\c1ccc(-c2cc(Cl)ccc2Cl)o1)C(=O)Nc1ccccc1C(=O)O	x	x	33*	i	5%	x
O=C(CCCn1c(=O)c2cccn2c2cccnc21)N1CCN(c2ccccc2F)CC1	0	37%	-2	i	8%	7
O=C(/C=C/c1ccc(O)cc1)c1ccc(O)cc1O	-17	x	-24	u	16%	-24
O=C(Cn1ncc2c(Cl)cccc21)NCc1cccc(Cl)c1	x	x	-9	i	-3%	x
CCCCN1CCC(CN2C(=S)NC[C@@H]2CC(C)C)CC1	-3	16%	-46	i	1%	-80*
Cc1cc(C)cc(C(=O)Oc2cc(C)[nH]c(=O)c2[N+](=O)[O-])c1	3	4%	0	i	x	8
Cc1ccc(S(=O)(=O)N2CCC(C(=O)NCC3CC3)CC2)cc1	-1	6%	6	i	9%	0
Cc1cc(=O)n(C)c(=O)n1CC(=O)N1CCCCCC1	9	5%	-1	i	-3%	11
Cc1ccc(NC(=S)NCCN(C2CCCCC2)C2CCCC2)cc1	-11	-58%	-13	u	x	-26
Cc1ccc(C)c(CN2CCC(CNC(=O)Nc3ccc(Cl)cc3)CC2)c1	-95*	5%	-10	i	12%	-1
O=C(NCCN1CCOCC1)c1ccc2c(c1)N(Cc1c(F)cccc1Cl)C(=O)c1ccccc1S2	0	-3%	-1	i	u	u
Fc1cc(Cl)cc2ccc(-c3ccccc3)nc12	0	x	0	i	75%	11
CCCN(Cc1ccccc1)C(=S)Nc1ccc(OCC)cc1	-58*	-50%	5	i	32%	6
O=C(CNS(=O)(=O)/C=C/c1ccccc1)OCC(=O)N1CCC(Cc2ccccc2)CC1	-84*	9%	6	i	1%	-28
COc1cc(C(=O)N2CCC(C(=O)Nc3cccc(C(C)=O)c3)CC2)cc(OC)c1OC	-6	11%	0	i	8%	-53*
COc1cc(CNCCSc2nnnn2C)cc(Br)c1OCc1ccccc1F	-2	18%	-12	i	-18%	-24
CCOc1ccc(CNC(=O)CCS(=O)(=O)c2cc3c4c(c2)CCN4C(=O)CC3)cc1OC	x	x	-11	i	-2%	x

Screening results: PubChem BioAssay, National Center for Advancing Translational Sciences (NCATS)
